Bioassay records from PubChem.
BoNT A protease: inhibitors of Botulinum neurotoxin A light chain protease. multiplex microsphere protease substrate cleavage, flow cytometry. inhibition, % at 10 µM. 0.17% of 360,000 active; further: plate controls were buffer without enzyme for full effect and enzyme alone for no effect
BoNT-F LC inh: inhibitors of Botulinum neurotoxin F light chain protease; Multiplex microsphere protease cleavage assay, flow cytometry; inhibition, % at 10 µM; 0.22% of 360,000 active; in the data active means inhibition above about 35%, passing the limit was not always enough; inconclusive means no clear call, values can overlap the other calls; further: plate controls were buffer without enzyme for full effect and enzyme alone for no effect
Anthrax LF prot: anthrax lethal factor protease inhibition. P15917. multiplex microsphere protease cleavage assay, LF. inhibition, % at 10 µM. 0.12% of 360,000 active; further: plate controls were buffer without enzyme for full effect and enzyme alone for no effect
Target sequence (P15917 whole entry, looked up): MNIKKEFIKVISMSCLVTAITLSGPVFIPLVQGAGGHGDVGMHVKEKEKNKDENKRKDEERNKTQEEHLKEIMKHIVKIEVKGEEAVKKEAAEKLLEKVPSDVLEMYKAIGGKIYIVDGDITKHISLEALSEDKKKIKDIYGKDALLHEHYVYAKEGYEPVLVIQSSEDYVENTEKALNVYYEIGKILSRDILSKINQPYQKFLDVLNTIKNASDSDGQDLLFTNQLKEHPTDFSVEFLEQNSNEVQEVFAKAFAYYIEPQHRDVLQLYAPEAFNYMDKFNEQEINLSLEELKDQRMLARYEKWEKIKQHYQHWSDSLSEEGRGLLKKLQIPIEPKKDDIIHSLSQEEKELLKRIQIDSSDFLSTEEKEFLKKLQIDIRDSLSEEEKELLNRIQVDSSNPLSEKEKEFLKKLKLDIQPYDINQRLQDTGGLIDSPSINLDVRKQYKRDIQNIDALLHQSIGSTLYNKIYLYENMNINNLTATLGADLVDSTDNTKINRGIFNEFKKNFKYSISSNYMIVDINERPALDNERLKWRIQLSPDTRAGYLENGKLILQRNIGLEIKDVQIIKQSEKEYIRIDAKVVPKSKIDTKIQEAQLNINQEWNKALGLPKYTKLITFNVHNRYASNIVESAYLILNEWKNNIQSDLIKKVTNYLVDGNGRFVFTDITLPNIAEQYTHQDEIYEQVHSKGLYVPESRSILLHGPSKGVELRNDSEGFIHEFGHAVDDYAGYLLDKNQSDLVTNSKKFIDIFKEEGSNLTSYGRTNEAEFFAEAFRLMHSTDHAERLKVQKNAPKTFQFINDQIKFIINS
Bead autofluor: compound fluorescence in toxin protease inhibitor counterscreen | compound autofluorescence counterscreen, microsphere flow cytometry; stronger effect = higher value | fluorescence intensity (no concentration beside the values) | 3.1% of 360,000 active | AID 624483; in the data active means fluorescence intensity above about 16000; inconclusive means no clear call, values can overlap the other calls
Active calls of the source: *; ? = inconclusive. In the library only some 3.5% were active in any assay of this set; here they are far more common. Unless noted, no stated cut-off is given here; in the data, active means inhibition above about 30%; inconclusive means no clear call, values can overlap the other calls; inactive means below that.

SMILES | BoNT A protease | BoNT-F LC inh | Anthrax LF prot | Bead autofluor
CCOC(=O)CSc1nnc(CNC(=O)c2ccc(OC)cc2OC)n1-c1ccc(OC)cc1 | -1 | 0 | 1 | 21152*
CO/N=C/NC(=O)c1cn(-c2ccc(F)cc2)c(=O)c2ccccc12 | -1 | -2 | -4 | 16209*
COc1ccc(C(=O)NNC(=O)C2(C)CC2(Br)Br)cc1 (stereo unspecified) | 1 | 9 | -4 | 5626
Cc1cc(C)n(C2CC(=O)N(c3ccc(Cl)c(Cl)c3)C2=O)n1 (stereo unspecified) | 3 | 5 | ? | 3742
Cc1cc2c(c(=O)n1CCN(C)C)C(c1ccc(Br)cc1)C(C#N)=C(N)O2 (stereo unspecified) | 0 | 2 | -2 | 3269
Cn1c(SCc2nc3ccccc3[nH]2)nnc1-c1cccs1 | ? | 0 | -1 | 23403*
CCOc1cc(C(=O)NCc2ccc(-c3nc4ccccc4o3)cc2)cc(OCC)c1OCC | -1 | -4 | -5 | 16439*
NNC(=O)c1oc2nc(-c3ccccc3)cc(-c3ccccc3)c2c1N | -3 | 29 | -7 | 16851*
CCCc1ccc2c(C(F)(F)F)cc(C(F)(F)F)cc2n1 | 0 | -3 | 4 | 5378
CCOc1ccccc1C1CC(=O)Nc2cc3c(cc21)OCCO3 (stereo unspecified) | -3 | -4 | -2 | 16905*
Cn1nc(C(F)(F)F)c(/C=N/OC(=O)c2ccccc2Cl)c1SCc1ccc(Cl)cc1 | 1 | -4 | -4 | 23366*
O=C(COc1ccc(F)cc1F)N1CCCCCCC1 | 0 | -10 | 10 | 3613
CC(=O)Nc1ccc(NC(=O)CN2CCN(c3cccc(C(F)(F)F)c3)CC2)cc1 | 0 | -8 | -2 | 2572
CSc1nc(=O)[nH]nc1Sc1ccccc1 | 0 | 3 | 0 | 3754
C=CCN1C(=O)C2(OCCCO2)c2ccccc21 | -1 | -2 | 10 | 3449
CCCS(=O)(=O)NC(=O)C1(C)CCCN(C(=O)c2cc(F)ccc2C)C1 (stereo unspecified) | 0 | -4 | 1 | 2888
O=C(NCc1ccc(OC(F)(F)F)cc1)c1cccc2c1C(=O)c1ccc(N3CCCC3)cc1S2(=O)=O | 3 | 6 | 4 | 2925
CNc1ccc(Br)cc(C(=O)/C=C/c2ccc(OC)cc2)c1=O | 28 | 2 | 9 | 2252
O=C1Nc2cccc3c2N(CCC3)C2=C1CCC2 | 0 | 2 | 3 | 3643
Cc1cscc1-c1ccc(C(=O)Nc2c(C)cccc2C)o1 | 0 | 4 | -4 | 3850
CNCCCOc1ccc(C)cc1Br | ? | -3 | -1 | 20475*
O=C(c1ccccc1)c1ccc2nc(-c3ccco3)c(-c3ccco3)nc2c1 | 42* | -9 | 15 | 3903
Cc1ccc(-n2c(-c3ccc(Br)cc3)c[n+]3c2CCc2ccc4cccnc4c2-3)cc1 | -2 | 1 | 2 | 21635*
CCOC(=O)Nc1ccc2c(C)cc(=O)oc2c1 | -2 | -5 | -4 | 16452*
C[C@@H]1ON(C)[C@H]2C[C@H]3c4[nH]c5ccc(-c6ccc7c(c6)OCO7)cc5c4CCN3C(=O)[C@@H]12 | 1 | -8 | -5 | 3808
SMILES | BoNT A protease | BoNT-F LC inh | Anthrax LF prot | Bead autofluor
Cc1ccc(S(=O)(=O)Cc2ccc(C(=O)NCCCN3CCN(C)CC3)o2)cc1 | ? | -4 | -2 | 23094*
Cc1[nH]n(-c2ccccc2)c(=O)c1N=Nc1cccc(Cl)c1 | -3 | -15 | 4 | 3809
O=C(NCc1ccc(F)cc1)OC1CC2CC1[C@H]1CCCCN1C2=O (stereo partly specified) | -1 | -6 | -8 | 4446
CCC1CCCCN1C(=O)N[C@@H](Cc1ccccc1)C(=O)O (stereo partly specified) | 0 | -3 | 0 | 23663*
CCn1nc(C)c(NC(=O)/C=C/c2cnn(C)c2)c1C | 9 | 10 | -9 | 19664*
O=C1CSC(=S)N1/N=C/C=C/c1ccccc1 | 43* | 11 | 21 | 1986
O=C(O)C1CC=CCC1C(=O)NCc1ccc2c(c1)OCO2 (stereo unspecified) | -2 | -4 | 1 | 23458*
Cc1ccsc1-c1cc2nc(Nc3ccc(F)cc3)n(C)c(=O)c2s1 | 1 | -4 | -2 | 3048
O=C1CC(=O)N(C2CCCCC2)C(=O)N1c1ccccc1S(=O)(=O)Oc1ccccc1 | 1 | 6 | -4 | 4542
Cc1ccc(C2C(=O)N(C3CCCC3)CC(=O)N2CC2COc3ccccc3O2)cc1 (stereo unspecified) | 9 | 9 | -6 | 19758*
CC(C)Oc1cccc(C2NC(=O)c3ccccc3O2)c1 (stereo unspecified) | -5 | ? | -6 | 4525
COc1ccc(NS(=O)(=O)c2cccc3cccnc23)cc1 | 1 | -1 | 3 | 6368
CCNc1nc(NC(C)C)nc(NS(=O)(=O)c2ccc(C)cc2)n1 | -3 | ? | -3 | 3867
CCOC(=O)c1[nH]c(C)c(C(=O)NCCCOC(C)C)c1C | -4 | -5 | -1 | 21373*
O=[N+]([O-])c1ccc(N2CCCCCC2)c2nonc12 | 53* | 115* | 26 | 14674
Cc1cccc(-c2c3c(=O)n(C)c(=O)n(C)c3cn2-c2ccc(O)cc2)c1 | -1 | -2 | 0 | 20937*
COc1ccc(NC(=O)c2cc(S(=O)(=O)N3CCCCC3)ccc2N2CCCCC2)cn1 | -1 | -2 | 1 | 23676*
CCN1CCN(c2ccc(NC(=O)c3ccc4c(c3)OCO4)cc2)CC1 | -1 | -9 | -8 | 16331*
C[C@H]1CN([C@@H](C)CO)S(=O)(=O)c2ccc(Br)cc2O[C@H]1CN(C)C(=O)Cc1ccccn1 | -1 | -5 | 4 | 3033
CSc1ccccc1NC(=O)C1(C)CCN1C(=O)Cc1ccc(-c2ccccc2)cc1 (stereo unspecified) | 0 | 0 | -4 | 2883
Cc1ccc(C(=O)NNC(=O)CSc2nnc(-c3ccncc3)n2C)cc1 | 0 | 0 | 0 | 16351*
CCCCn1c(SCC(=O)Nc2cc(C)[nH]n2)nc2ccsc2c1=O | 5 | 2 | -3 | 18853*
CN(C(=S)NC(=O)c1ccccc1Br)C1CCCCC1 | -1 | -2 | -5 | 16560*
CCOC(=O)Nc1ccc(N2CCOCC2)c(S(=O)(=O)Nc2ccc(Cl)cc2)c1 | 0 | -2 | -1 | 3588
CC(=NNC(=S)Nc1ccccc1)c1ccccn1 | 3 | 11 | 12 | 4583
CC(C(=O)N1CCc2ccccc21)N1CCN(S(=O)(=O)c2cccc(C(F)(F)F)c2)CC1 (stereo unspecified) | -1 | -4 | 0 | 8179
C[C@H]1COc2cccc(N(C)CCO)c2S(=O)(=O)N1 | 1 | -5 | 3 | 5658
Clc1ccc(Cn2ccc(-c3ccc4c(c3)OCO4)n2)cc1Cl | 0 | -2 | -1 | 23441*
CCOC(=O)c1oc2nc(CC(C)C)c3c(c2c1N)CCC3 | -1 | 2 | -3 | 20183*
Cc1ccc2c(c1C)NC(C(=O)O)C1CC=CC21 (stereo unspecified) | ? | ? | ? | 4176
